# Measurements from the supplement of paper PMC12645437, “Orthogonal IMiD-Degron Pairs Induce Selective Protein Degradation in Cells” (ACS Chemical Biology, 2025).
# The full ranking holds about 8,300 sequences; the median of “log2 fold change of degron read counts, EGFP-low vs EGFP+ sorted cells (limma voom), compound-induced degradation” is about -1.1, and the highest 2% start at about 3.2. The entries come from a sample that favours the highest values as a whole.
# T1: CRBN, Q96SW2
# T1 chain: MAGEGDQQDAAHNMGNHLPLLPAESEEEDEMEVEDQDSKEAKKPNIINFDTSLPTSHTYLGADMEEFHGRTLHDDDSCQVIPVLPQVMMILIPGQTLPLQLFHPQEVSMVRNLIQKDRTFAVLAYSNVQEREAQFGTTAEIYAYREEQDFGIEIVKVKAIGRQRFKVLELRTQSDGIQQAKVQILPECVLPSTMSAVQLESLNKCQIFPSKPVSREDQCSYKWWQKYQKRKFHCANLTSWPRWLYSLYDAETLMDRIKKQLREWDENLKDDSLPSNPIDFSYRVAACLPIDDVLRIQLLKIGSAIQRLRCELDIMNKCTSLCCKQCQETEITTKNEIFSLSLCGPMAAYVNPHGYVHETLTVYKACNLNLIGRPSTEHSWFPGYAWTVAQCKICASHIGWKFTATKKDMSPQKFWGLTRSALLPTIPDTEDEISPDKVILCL
# Target: T1, CRBN, Q96SW2
# Assay: log2 fold change of degron read counts, EGFP-low vs EGFP+ sorted cells (limma voom), compound-induced degradation; higher = more compound-induced degradation of the degron-EGFP fusion; degrons are variants of IKZF1/3 zinc finger 2; compound dose not given here
# Details: Jurkat, 18 h
# Protocol: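 Pooled library of 8380 IKZF3 ZF2 degron mutants (positions 146-167 varied within the IKZF3 130-189 degron; only the varied core is printed, flanks not printed) fused to EGFP with IRES-mCherry, lentivirally expressed in Jurkat cells. mCherry+ cells were treated with one IMiD compound for 18 h (dose not stated) and FACS-sorted into EGFP-low and EGFP+ populations. Degron sequences were counted by NGS, and log2FC (EGFP-low vs EGFP+) was estimated by limma voom over 3 biological replicates.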
# [1] = compound: compound 19 (5-tert-butyl-thalidomide)
# [2] = compound: compound 22 (5-morpholino-thalidomide)
# [3] = compound: compound 33 (diphenyl IMiD analogue)
# 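Note: pooled lentiviral library of zinc finger degron-EGFP fusions in mCherry-positive Jurkat cells, FACS-sorted after compound exposure, with degron abundance counted by next-generation sequencing.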
Sequence,log2 fold change of degron read counts [1],log2 fold change of degron read counts [2],log2 fold change of degron read counts [3],log2 fold change of degron read counts (compound: thalidomide)
"LTCEICGFWCTQKGNLLRHIKL [46L_47T_49E_50I_52G_53F_54W_55C_67L_, Q9UKT9]",-0.648,-0.501,0.784,0.539
"FDCDICGAAFTQKGNLLRHIKL [46F_47D_49D_50I_52G_53A_54A_55F_67L_, Q9UKT9]",0.561,-1.32,-1.46,-0.827
"FRCEICGHVFTQKGNLLRHIKL [46F_47R_49E_50I_52G_53H_54V_55F_67L_, Q9UKT9]",-2.92,-3.64,-1.71,-2.21
"FMCNVCGAAFTQKGNLLRHIKL [46F_47M_49N_50V_52G_53A_54A_55F_67L_, Q9UKT9]",-1.07,-0.0279,2,0.272
"FTCEVCGAGFTQKGNLLRHIKL [46F_47T_49E_50V_52G_53A_54G_55F_67L_, Q9UKT9]",2.39,2.34,2.42,2.32
"FNCDVCGAFFTQKGNLLRHIKL [46F_47N_49D_50V_52G_53A_54F_55F_67L_, Q9UKT9]",-1.57,-2.42,-1.91,-2.42
"LDCNQCGFCCTQKGNLLRHIKL [46L_47D_49N_50Q_52G_53F_54C_55C_67L_, Q9UKT9]",-2.36,-3.41,-2.85,-2.58
"FTCEICGAWFTQKGNLLRHIKL [46F_47T_49E_50I_52G_53A_54W_55F_67L_, Q9UKT9]",-0.788,-0.479,1.12,1.04
